High-throughput results (PubChem)
An excerpt weighted towards active compounds, which were near 2.4% of everything screened.
D2 antagonist – antagonists of human D2 dopamine receptor; P14416; HEK293 TREx D2 cells, calcium flux, dopamine EC80; inhibition, % at 10 µM; 340,000 tested, 2% active; in the data active means inhibition above about 30%; inactive means below that, where a call was filed
Target sequence (P14416 whole entry, looked up): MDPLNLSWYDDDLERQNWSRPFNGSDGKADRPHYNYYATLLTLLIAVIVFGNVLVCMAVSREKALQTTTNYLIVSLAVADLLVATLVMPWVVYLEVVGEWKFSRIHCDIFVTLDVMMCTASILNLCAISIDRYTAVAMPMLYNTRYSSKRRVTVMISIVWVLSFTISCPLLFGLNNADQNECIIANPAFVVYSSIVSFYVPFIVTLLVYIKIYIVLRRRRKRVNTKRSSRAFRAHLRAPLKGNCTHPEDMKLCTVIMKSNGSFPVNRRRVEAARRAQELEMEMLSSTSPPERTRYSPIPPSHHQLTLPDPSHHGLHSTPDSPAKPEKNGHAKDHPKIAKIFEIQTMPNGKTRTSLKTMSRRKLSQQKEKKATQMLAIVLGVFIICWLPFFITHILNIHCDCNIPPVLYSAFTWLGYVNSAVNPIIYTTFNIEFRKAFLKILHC
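Antagonism is scored as inhibition of an EC80 dopamine-evoked calcium signal in a force-coupled, tetracycline-inducible HEK293 T-REx D2 line, with compound present 180 s before agonist.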
D2 ag-1 – agonists of human D2 dopamine receptor (beta-arrestin). 360,000 tested, 0.084% active. DiscoveRx PathHunter D2 beta-arrestin, luminescence, 90 min; 100% = 57 uM dopamine signal. activation, % (concentration not given with the values). P14416; in the data active means activation above about 40%; inconclusive means between about 15% and that limit
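DiscoveRx PathHunter D2 beta-arrestin cells (2,100/well) attached overnight, then compound-stimulated 90 min at 37 C in HBSS/10 mM HEPES/0.1% Tween-20 buffer; beta-galactosidase complementation read by luminescence after 1 h at ambient temperature. Dopamine 57 uM final (EC100) as control.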
D2 PAM-1 – positive allosteric modulators of human D2 dopamine receptor; DiscoveRx D2 beta-arrestin cells, luminescence, 90 min; 100% = 57 uM dopamine signal; P14416; potentiation, % (no concentration beside the values); 360,000 tested, 0.23% active; in the data active means potentiation above about 50%; inconclusive means mostly about 30% to 49%
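PathHunter D2 cells, attached overnight at 37 deg C, received compound in DMSO plus dopamine at EC20 (50 nM final) for 90 min at 37 deg C. Beta-arrestin recruitment was read as luminescence after 1 h with detection reagent at ambient temperature.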
D2 ag-2 – agonists of human D2 dopamine receptor; activation, % at 2 µM; AID 485358; P14416; HEK293 T-REx D2 cells, calcium flux agonist mode; 340,000 tested, 0.53% active;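 active means activation over 3 SD above normal in the single-dose calcium agonist read, cut at about 30% in these data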
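Tetracycline-induced HEK293 Trex cells with D2 receptor force-coupled to calcium signaling, plated overnight at 30 C and loaded with no-wash calcium dye. Calcium flux read kinetically for 180 s after compound addition; responses flag agonists.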
D2 PAM-2 – positive allosteric modulators of human D2 dopamine receptor; P14416; HEK293 T-REx D2, calcium flux, EC20 dopamine potentiation; potentiation, % at 10 µM; 340,000 tested, 0.34% active; AID 485347;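 active means potentiation over 3 SD above the plate norm, cut at about 30% in these data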
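Using a no-wash calcium dye in inducible, force-coupled HEK293 Trex cells expressing D2, we tracked fluorescence each second for 180 s after compound, then for 180 s after EC20 dopamine to detect augmented signalling.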
D3 ag – confirmation of human D3 dopamine receptor agonists, beta-arrestin; shares compounds with D2 ag-2; DiscoveRx D3 beta-arrestin cells, luminescence, 90 min; Potency, µM (series often up to 76.9 µM), actives largely listed as activators; 2,300 tested, 4% active; further: nearly all actives have a fitted effect of over 70% in size
D2 ag-3 – D2 receptor agonism, beta-arrestin counterscreen. shares compounds with D2 ag-2. DiscoveRx PathHunter D2 beta-arrestin, luminescence, 90 min; response scale: percent relative to full dopamine signal. Potency, µM (series often up to 76.9 µM), hits mostly activators. 2,300 tested, 5.9% active. AID 720507; further: nearly all actives have a fitted effect of over 70% in size
A number is an active result; . = inactive; ? = inconclusive; / = not tested or not shown. Unless noted, the call rests on the fitted dose curve; in most records, active means well fitted activation curve with a large enough effect; inconclusive means small, poorly fitted or top-dose-only effect; inactive means flat fitted curve, though single readings scatter.

SMILES	D2 antagonist	D2 ag-1	D2 PAM-1	D2 ag-2	D2 PAM-2	D3 ag	D2 ag-3
C=C(C)C(=O)Nc1cccc(C2=NOC3(C2)C[C@@H](C(N)=O)N(C(=O)c2ccc(OC)cc2)C3)c1 (some centres not stated)	.	.	.	.	.	/	/
CCc1nnc(NC(=O)c2ccc3c(=O)n4c(nc3c2)CCCCC4)s1	.	.	.	.	.	.	.
Cc1ccc(SCC(=O)NCc2ccco2)cc1	.	.	.	.	.	/	/
COc1cc2c(C#CCCO)c(-c3ccc(C#N)cc3)oc(=O)c2cc1OC	.	.	.	.	.	.	.
O=C1c2ccncc2C(=O)N1c1cccc(Cl)c1	.	.	.	.	.	/	/
Cc1cc(C(F)F)n2nc(C(=O)Nc3c(C)cccc3C)nc2n1	/	/	/	.	.	/	/
CCCCN(C(=O)Cc1ccc(S(=O)(=O)N2CCOCC2)s1)c1c(N)n(CC(C)C)c(=O)[nH]c1=O	.	.	.	.	.	/	/
CC(C)c1onc(C(=O)Nc2cccc(O)c2)c1[N+](=O)[O-]	.	.	.	.	.	/	/
O=C(c1ccco1)N1CCN(Cc2ccc(F)cc2Cl)CC1	58.0	?	.	79.0	.	.	?
Cc1cccc(OCC(=O)Nc2ccc3c(c2)nc(CCN2CCN(c4ccccn4)CC2)n3C)c1	31	.	.	.	.	28µM	?
O=C(O)C1CCCC2CN3CCc4c([nH]c5ccccc45)C3C(O)C21 (configuration not stated)	57.1	?	.	.	.	.	?
CN(C(=O)CC1C(=O)NCCN1Cc1ccc(F)c(F)c1)C1CCCCC1 (configuration not stated)	.	.	.	.	.	/	/
COc1ccc(CN(C(=O)/C=C/C(=O)c2ccc(OC)cc2O)C(C(=O)NC2CCCCC2)c2ccncc2)cc1 (configuration not stated)	.	.	.	34.6	.	.	.
CC1CN(C(=O)c2ccccc2OCc2ccc(Cl)cc2Cl)CC(C)O1 (configuration not stated)	.	.	.	.	.	.	.
O=C(OCCc1cc2ccccc2c(=O)o1)c1ccc(C(F)(F)F)cc1	.	.	.	.	.	.	.
COc1ccc(-c2ccc(SCC(=O)N3CCCC3)nn2)cc1OC	.	.	.	.	.	.	.
O=C1N=C(N2CCOCC2)S/C1=C\c1cccs1	.	.	.	.	.	/	/
O=C1N=C(N2CCOCC2)S/C1=C\c1ccc(-c2ccccc2Cl)o1	.	.	.	42	.	.	?
NCC(O)(c1ccc(Cl)cc1)c1ccc(Cl)cc1	.	.	.	.	.	.	.
CCOC(=O)Cc1csc(NC(=O)c2cccc(OC)c2)n1	.	.	.	.	.	/	/
Nc1nc(CN2CCN(c3ccccc3F)CC2)nc(N2CCCc3ccccc32)n1	79	?	.	82	.	?	?
CC(=O)Nc1ccc2c(c1)nc(CN1CCCC1)n2C	.	.	.	.	.	/	/
CCC(CC)CC1CN2CCc3cc(OC)c(OC)cc3C2CC1(O)CC (configuration not stated)	/	.	.	/	/	/	/
CCc1ccc(N=C2NC(=O)/C(=C/c3cc(OC)c(O)c(OC)c3)S2)cc1	.	?	.	.	.	/	/
CN(CCOc1ccccc1Cl)Cc1ccccc1	84.7	.	.	.	.	?	.
Cc1ccc(S(=O)(=O)N2CCN(C(=O)COC(=O)/C=C/c3ccccc3)CC2)c(C)c1	.	.	.	.	.	.	.
O=C(CCS(=O)(=O)Cc1ccccc1)NCCc1ccccc1	.	.	.	.	.	/	/
Nc1ccc(C(=O)N/N=C/c2cccc(Oc3ccccc3)c2)cc1	31	.	.	.	.	.	.
CC(C)C[C@H]1CN=C(Nc2ccccc2)N1CCc1cccc(F)c1	/	.	.	/	/	/	/
